# Source: PubChem BioAssay (Tox21)
# Inconclusive results are not listed. Entries that show only a call come without a potency. The source made the active and inactive calls. The call rests on the fitted dose curve; in most records, active means well fitted activation curve with a large enough effect in the repeat runs; inconclusive means weak or mixed curves; inactive means flat fitted curve, though single readings scatter.
# Test: A CellTox Green Cytotoxicity Assay to monitor cytotoxicity in HEK293 cells - 8 hour (AID 1224884); further: nearly all actives have a fitted effect of over 35% in size
# Conditions: CellTox Green fluorescence; series mostly up to 76.8 µM
# From the text: National Center for Advancing Translational Sciences [NCATS]
# NIH Chemical Genomics Center [NCGC]
# U.S. Environmental Protection Agency [EPA]
# National Institutes of Environmental Health Sciences [NIEHS]
# National Toxicology Program [NTP]
# Cell-based models are critical for drug discovery. Determining the natural cytotoxic effects resulting from test compounds is an essential research activity. A CellTox Green Cytotoxicity Assay to monitor cytotoxicity in real time of continues cell culture during 40 hours of the compound treatment was used to screen Tox21 10K library compounds in Hek293 cells. CellTox Green Cytotoxicity Assay is a nonlytic, homogeneous, biofluorescent method to measure cytotoxicity in cell culture after experimental manipulation. The assay system uses a proprietary asymmetric cyanine dye that is excluded from viable cells but preferentially stains the dead cell's DNA. […] Viable cells produce no appreciable increases in fluorescence. Therefore, the fluorescence signal produced by the binding interaction with dead cell DNA is proportional to cytotoxicity.
# The mixture of Hek293 cell suspension and reagents were dispensed at 600cells/6 ul/well in 1536-well tissue culture treated black solid bottom plates using a Multidrop dispenser. After the assay plates were incubated at a 37 C/5% CO2 incubator for 5 hours, 23 nL of compounds dissolved in DMSO, positive and negative controls was transferred to the assay plate by a pintool work station. The plates were incubated at 37 C for 40 hours. The fluorescence intensity were measured at 0h, 8h, 16h, 24h, 32h and 40h time points using ViewLux plate reader during compound treatment.
# Potency means the concentration at half of the fitted maximal effect.
Compound,Potency,cytotoxicity increase
O=C1c2ccccc2S(=O)(=O)N1CCCCN1CCN(c2ncccn2)CC1,inactive,
O=C1[C@H]2CCCC[C@H]2C(=O)N1CCCCN1CCN(c2nsc3ccccc23)CC1,inactive,
CCO[Si](CCCCl)(OCC)OCC,inactive,
O=CC1CC=CCC1 (stereo not given),inactive,
CC1=CCCC(C)(C)C12CCC(C)O2 (stereo not given),inactive,
C[C@@H]1C[C@H]2O[C@@]3(O[C@@H]2C(C)(C)O)[C@H](O)[C@@]2(C)[C@@H]4CC[C@H]5C(C)(C)[C@@H](O[C@@H]6OC[C@@H](O)[C@H](O)[C@H]6O)CC[C@@]56C[C@@]46CC[C@]2(C)[C@@H]13,inactive,
CCCCC,inactive,
CC(C)(O)c1ccc(CNC(=O)c2cccnc2Oc2ccc(F)cc2)cc1,inactive,
CCCCCCCN,inactive,
CCOC(=O)C(F)(F)F,inactive,
C/C=C(/C(=C/C)c1ccc(OC(C)=O)cc1)c1ccc(OC(C)=O)cc1,inactive,
CCCCC(CC)COC(=O)CCCCCCCCC(=O)OCC(CC)CCCC (stereo not given),inactive,
COc1cc2c(cc1OC)C(C(C(=O)N(CCc1ccc(OC)c(OC)c1OC)CCc1ccc(OC)c(OC)c1OC)c1ccccc1)=NCC2 (stereo not given),inactive,
CC(=O)[O][Al],inactive,
C/C=C/C(=O)CC,,1.29% [at 15.8 µM] (inactive)
O=C(OCCc1ccccc1)c1ccccc1,inactive,
Cc1ccc(C(C)OC(=O)C2(C)CCC(C(=O)O)C2(C)C)cc1 (stereo not given),inactive,
Nc1ccc([N+](=O)[O-])c(C(F)(F)F)c1,inactive,
CC(=O)c1ccc2c(c1)N(CCCN1CCC(CCO)CC1)c1ccccc1S2,inactive,
CCC(CC)Nc1ccc(C)c(C)c1,inactive,

Compound,Potency,cytotoxicity increase
N=c1ccn2c(n1)O[C@H]1[C@H](O)[C@@H](CO)O[C@H]12,inactive,
NC(=O)C(c1ccccc1)(c1ccccc1)[C@@H]1CCN(CCc2ccc3c(c2)CCO3)C1,21.3 µM (active),
COc1ccc(S(=O)(=O)N2C(=O)[C@@](c3ccccc3OC)(N3C[C@H](O)C[C@H]3C(=O)N(C)C)c3cc(Cl)ccc32)c(OC)c1,inactive,
C[Si](C)(CCCN)O[Si](C)(C)CCCN,inactive,
CCCNCC(O)COc1ccccc1C(=O)CCc1ccccc1 (stereo not given),inactive,
NCC(=O)CCC(=O)O,inactive,
OC(CN1CCC(Cc2ccc(F)cc2)CC1)c1ccc(Cl)cc1 (stereo not given),inactive,
CN1CCC(=C2c3ccccc3Sc3ccccc32)CC1,inactive,
CC(C)(C)OCC1CO1 (stereo not given),inactive,
O=C1OC(=O)C2C3C=CC(C3)C12 (stereo not given),inactive,
C1CCCNCCC1,inactive,
COc1cc(C(=O)OCCCN2CCCN(CCCOC(=O)c3cc(OC)c(OC)c(OC)c3)CC2)cc(OC)c1OC,inactive,
CCOC(=O)COC(=O)c1cc(Oc2ccc(C(F)(F)F)cc2Cl)ccc1[N+](=O)[O-],inactive,
Cc1c(N)cccc1[N+](=O)[O-],inactive,
Cc1ccc(C(=O)Oc2ccc(C(O)CNC(C)(C)C)cc2OC(=O)c2ccc(C)cc2)cc1 (stereo not given),23.9 µM (active),
CNCCCN1c2ccccc2CCc2ccccc21,inactive,
CC1OC(=O)C(C)OC1=O (stereo not given),inactive,
CC1=CC=C(C(C)C)CC1,inactive,
CC(C)(C)Cl,inactive,
O=C1CCC(=O)O1,inactive,
